# Reference: PubChem BioAssay AID651818 (Broad Institute, 2012)
# Potency and affinity values are given separately. Results filed as inconclusive are left out. A call without a number means that no potency is given here. The source made the active and inactive calls. No stated cut-off is given here; in the data, inconclusive means activity change below about -55%; inactive means above that.
# Assay: intracellular Trypanosoma cruzi inhibitors in host cells – cell-based, plate reader, cherry-pick samples, set 3, dose response (AID 651818)
# Conditions: series mostly up to 10 µM
row,SMILES,outcome
1,CNC[C@H]1Oc2c(NS(=O)(=O)c3cccs3)cccc2C(=O)N([C@@H](C)CO)C[C@@H]1C,inactive
2,C[C@H](CO)N1C[C@H](C)[C@H](CN(C)C(=O)Nc2ccccc2)Oc2c(NC(=O)Nc3ccc(C(F)(F)F)cc3)cccc2C1=O,inactive
3,C[C@H](CO)N1C[C@H](C)[C@H](CN(C)S(C)(=O)=O)Oc2c(NS(=O)(=O)c3ccc(Cl)cc3)cccc2C1=O,inactive
4,C[C@@H]1CN([C@@H](C)CO)C(=O)c2cccc(NC(=O)c3cnccn3)c2O[C@H]1CN(C)CC1CC1,inactive
5,C[C@@H]1CCCCO[C@@H](CN(C)Cc2ccc(C(F)(F)F)cc2)[C@@H](C)CN([C@H](C)CO)C(=O)c2cc(NC(=O)Nc3ccc4c(c3)OCO4)ccc2O1,inactive
6,C[C@@H]1CN([C@@H](C)CO)C(=O)c2cccc(NS(=O)(=O)c3cn(C)cn3)c2O[C@H]1CN(C)C(=O)Nc1ccc2c(c1)OCO2,inactive
7,C[C@H](CO)N1C[C@H](C)[C@@H](CN(C)Cc2ccccc2)Oc2c(NS(C)(=O)=O)cccc2C1=O,inactive
8,C[C@H](CO)N1C[C@H](C)[C@@H](CN(C)C(=O)Nc2ccc(C(F)(F)F)cc2)Oc2c(NS(=O)(=O)c3ccc(Cl)cc3)cccc2C1=O,inactive
9,C[C@H](CO)N1C[C@H](C)[C@@H](CN(C)S(=O)(=O)c2ccc(Cl)cc2)Oc2c(NC(=O)C3CC3)cccc2C1=O,inactive
10,C[C@@H]1CN([C@H](C)CO)C(=O)c2cccc(NS(=O)(=O)c3cn(C)cn3)c2O[C@@H]1CN(C)CC1CCCCC1,inactive
11,CC(C)NC(=O)Nc1cccc2c1O[C@H](CN(C)Cc1ccc3c(c1)OCO3)[C@@H](C)CN([C@H](C)CO)C2=O,inactive
12,C[C@H](CO)N1C[C@H](C)[C@H](CN(C)Cc2ccc3c(c2)OCO3)Oc2c(NC(=O)Nc3ccc(F)cc3)cccc2C1=O,inactive
13,Cc1noc(C)c1NC(=O)Nc1cccc2c1O[C@@H](CN(C)C(=O)NC1CCCCC1)[C@@H](C)CN([C@@H](C)CO)C2=O,inactive
14,COc1ccc(S(=O)(=O)N(C)C[C@H]2Oc3c(NS(=O)(=O)c4ccc(F)cc4)cccc3C(=O)N([C@H](C)CO)C[C@H]2C)cc1,inactive
15,Cc1noc(C)c1S(=O)(=O)N(C)C[C@@H]1Oc2c(NS(=O)(=O)c3cn(C)cn3)cccc2C(=O)N([C@H](C)CO)C[C@@H]1C,inactive
16,COc1ccc(NC(=O)N(C)C[C@H]2Oc3c(NC(=O)C4CCOCC4)cccc3C(=O)N([C@H](C)CO)C[C@@H]2C)cc1,inactive
17,CC(C)NC(=O)N(C)C[C@@H]1Oc2c(NS(=O)(=O)c3ccc(F)cc3)cccc2C(=O)N([C@H](C)CO)C[C@@H]1C,inactive
18,Cc1noc(C)c1NC(=O)N(C)C[C@@H]1Oc2c(NC(=O)NC3CCCCC3)cccc2C(=O)N([C@@H](C)CO)C[C@@H]1C,inactive
19,C[C@H](CO)N1C[C@H](C)[C@H](CN(C)C(=O)NC2CCCCC2)Oc2c(NS(=O)(=O)c3ccc(F)cc3)cccc2C1=O,inactive
20,Cc1noc(C)c1NC(=O)Nc1cccc2c1O[C@@H](CN(C)Cc1ccc(-c3ccccc3)cc1)[C@@H](C)CN([C@@H](C)CO)C2=O,inactive
21,C[C@@H]1CN([C@H](C)CO)C(=O)c2cccc(NC(=O)c3ccncc3)c2O[C@@H]1CN(C)Cc1ccc(C(=O)O)cc1,inactive
22,Cc1ccc(S(=O)(=O)N(C)C[C@H]2Oc3c(NC(=O)Nc4c(C)noc4C)cccc3C(=O)N([C@@H](C)CO)C[C@H]2C)cc1,inactive
